Hits are enriched below; roughly 12% of the tested compounds scored in any of these assays.
JMJD2A Tudor inh – blocks the human JMJD2A Tudor domain | 390,000 compounds, 4.4% hits | AlphaScreen JMJD2A-Tudor / H3K4me3 peptide binding | O75164 | Potency, µM (top dose mostly 114 µM), without a hit: at the highest dose activity change, negative = inhibition, hits mostly inhibitors | AID 504339; note: potency is the fitted concentration of half-maximal effect; % is set by controls: 0 for no effect and ±100 for the full control effect; nearly all actives have a fitted effect of over 50% in size
HP1b binding inh – HP1-beta chromodomain-methylated histone interaction inhibition. P83916. AlphaScreen HP1-beta / biotin-H3K9me3 peptide binding. Potency, µM (doses to about 114 µM), for inactives: top-dose activity change, negative = inhibition, hits mostly inhibitors. 390,000 compounds, 0.56% hits. AID 540317; note: potency is the fitted concentration of half-maximal effect; nearly all actives have a fitted effect of over 70% in size
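AlphaScreen: HP1-beta (50 nM) preformed 30 min with biotin-H3(1-18)K9me3 peptide (50 nM) in PBS pH 7.4, 0.01% Tween-20. Compound added for 30 min at RT, then streptavidin donor/nickel chelate acceptor beads (10 ug/mL) for 30 min.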
PLK1 PBD inh – inhibitors of human PLK1 polo-box domain binding; 360,000 compounds, 2.8% hits; Plk1 PBD binding of FITC phosphopeptide, fluorescence polarization; AID 720504; P53350; Potency, µM, without a hit: max response, negative = inhibition, hits mostly inhibitors; note: potency is the fitted concentration of half-maximal effect; series mostly up to about 57 µM; % is set by controls: 0 for no effect and ±100 for the full control effect; nearly all actives have a fitted effect of over 65% in size
PI5P4Ka inh – PI5P4K alpha (human) kinase inhibition; AID 652105; P48426; max response, %; 330,000 compounds, 1.2% hits; PI5P4Kalpha enzyme, ADP-Glo luminescence, 60 min; stronger effect = lower value; active = max response of -50% or lower; inconclusive = between -30% and -50%; inactive = -30% or higher; note: value at the top dose of about 77 µM; % is set by controls: 0 for no effect and ±100 for the full control effect
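Single end-point luminescence (ADP-Glo) quantified ADP from PI5P4Kalpha turnover; ATP 5 microM final, 1 h at RT, 0.1% CHAPS and 0.28 mM EGTA in HEPES pH 7.4.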
G9a inh – blocks human histone lysine methyltransferase G9a | 350,000 compounds, 8.8% hits | Potency, µM (titrated, usually from 102 µM), inactives show at the top dose activity, negative = inhibition, most hits filed as inhibitors | G9a H3K9 monomethylation, AlphaScreen, 2 h; note: potency is the fitted concentration of half-maximal effect; % is set by controls: 0 for no effect and ±100 for the full control effect; nearly all actives have a fitted effect of over 75% in size
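Readings reflect AlphaScreen signal from monomethyl-H3K9 antibody detection. HMT at 20 nM; substrate b-H3K9 500 nM; cofactor SAM 20 uM; 2 h RT reaction; compounds tested as titrations in qHTS with 15 min preincubation.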
BAZ2B block – BAZ2B (human) inhibition; AlphaScreen BAZ2B-H3K14Ac peptide displacement; Potency, µM (doses to about 114 µM), without a hit: at the top dose activity change, negative = inhibition, actives largely listed as inhibitors; 360,000 compounds, 4.4% hits; note: potency is the fitted concentration of half-maximal effect; % is set by controls: 0 for no effect and ±100 for the full control effect; nearly all actives have a fitted effect of over 60% in size
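In this displacement format the biotinylated H3(5-23) peptide acetylated at Lys14 serves as ligand at 50 nM, with BAZ2B at 50 nM in PBS pH 7.4 containing 0.01% Tween-20. Donor and acceptor beads are 10 ug/mL final.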
An asterisk follows results filed as active; ! = not active in a repeat; [ ] = remark or other dose. Unless noted, calls come from the whole dose curve; as a rule, active = well fitted curve in the direction sought with a large enough effect; inconclusive = small, poorly fitted or top-dose-only effect, or another doubt; inactive = no such curve, though single readings can be large; an effect the other way counts as inactive or inconclusive.

Results for Cc1ccc(S(=O)(=O)CCC(=O)Nc2cccc(S(=O)(=O)N3CCCCCC3)c2)cc1 ?
JMJD2A Tudor inh: -23%; HP1b binding inh: 4%; PLK1 PBD inh: -2%; PI5P4Ka inh: 2; G9a inh: -7%[59 µM]; BAZ2B block: 9%

How did Cn1cnnc1SCC(=O)N1N=C(c2ccc(Cl)cc2)CC1c1ccco1 (stereo unspecified) do in these assays?
JMJD2A Tudor inh: -22%; HP1b binding inh: 18%; PLK1 PBD inh: -8%; PI5P4Ka inh: 7; G9a inh: inconclusive; BAZ2B block: inconclusive

Results for COc1cccc(-c2cnc3c(NC=O)cc(-c4ccc(O)c(OC)c4)cn23)c1 ?
PLK1 PBD inh: -26%; PI5P4Ka inh: -65*

How did Cc1ccc(C(=O)N/C(=C\c2cccs2)C(=O)NCCCn2ccnc2)cc1 do in these assays?
JMJD2A Tudor inh: -17%; HP1b binding inh: 23%; PLK1 PBD inh: 2%; PI5P4Ka inh: 3; G9a inh: 10%[59 µM]; BAZ2B block: -35%

What do the screens show for `Cc1cccc2cc(C#N)c(SCC#N)nc12`?
JMJD2A Tudor inh: -32%; HP1b binding inh: 10%; PLK1 PBD inh: inconclusive; PI5P4Ka inh: 0; G9a inh: 25µM*; BAZ2B block: 1%

Results for O=S(=O)(Nc1cccc(-c2ccc(N3CCCCCC3)nn2)c1)c1cccc(F)c1 ?
JMJD2A Tudor inh: -26%; HP1b binding inh: 18%; PLK1 PBD inh: -5%; PI5P4Ka inh: -22; G9a inh: 32µM*!; BAZ2B block: -20%[57.1 µM]

How did CN(C)CCOC1c2ccccc2CCc2ccc3ccccc3c21 (stereo unspecified) do in these assays?
JMJD2A Tudor inh: 32µM*; HP1b binding inh: inconclusive; PLK1 PBD inh: -4%; PI5P4Ka inh: -3

How did COc1cccc(C(O)c2nc(-c3cccc(C#N)c3)cs2)c1 (stereo unspecified) do in these assays?
PLK1 PBD inh: -10%; PI5P4Ka inh: -1

What do the screens show for `Cc1cc(C)n(-c2nc3sc4c(c3c3nnc(SCC(N)=O)n23)CC(C)(C)OC4)n1`?
JMJD2A Tudor inh: -6%; HP1b binding inh: 17%; PLK1 PBD inh: -1%; PI5P4Ka inh: 3; G9a inh: -16%[59 µM]; BAZ2B block: -4%

How did Cc1nc2ccccn2c1-c1csc(Nc2cccc(C(=O)O)c2)n1 do in these assays?
JMJD2A Tudor inh: -20%; HP1b binding inh: 11%; PLK1 PBD inh: -4%; PI5P4Ka inh: -23; G9a inh: 45µM*; BAZ2B block: -10%

How did CC1(C)O[C@@H]2[C@H](O1)[C@@H](COS(=O)(=O)O)O[C@H]2n1c(=S)[nH]c2c(=O)[nH]c(N)nc21 do in these assays?
JMJD2A Tudor inh: 20µM*; HP1b binding inh: -24%; PLK1 PBD inh: -19%; PI5P4Ka inh: -1; G9a inh: 13%[2.33 µM]; BAZ2B block: -6%

Results for Cc1ccc(CNS(=O)(=O)c2ccc(CN3C(=O)c4cccnc4C3=O)cc2)o1 ?
JMJD2A Tudor inh: -11%; HP1b binding inh: 22%; PLK1 PBD inh: -19%; PI5P4Ka inh: 2; G9a inh: -6%[0.0925 µM]; BAZ2B block: 79µM*

How did COc1ccc(/C(O)=C/C(=O)C(=O)NNC(=O)C(O)(c2ccccc2)c2ccccc2)cc1 do in these assays?
JMJD2A Tudor inh: 79µM*; HP1b binding inh: 19%; PLK1 PBD inh: -7%; PI5P4Ka inh: inconclusive; G9a inh: -18%; BAZ2B block: -37%

Results for CCOC(=O)c1[nH]c(C)c(CCC(=O)Nc2cc(Cl)c(OC)cc2OC)c1C ?
JMJD2A Tudor inh: -35%; HP1b binding inh: 0%[57 µM]; G9a inh: -27%[59 µM]; BAZ2B block: -11%

What do the screens show for `Cc1ccc(CNC(=O)Cn2ccn(-c3ccc(F)c(F)c3)c(=O)c2=O)cc1`?
JMJD2A Tudor inh: -21%; HP1b binding inh: 7%; G9a inh: -34%[59 µM]; BAZ2B block: inconclusive

How did CC(C)[C@@H](N)C(=O)O do in these assays?
G9a inh: -1%[59 µM]

Results for CCCCn1c(NC(=O)c2ccco2)c(S(=O)(=O)c2ccc(C)cc2)c2nc3ccccc3nc21 ?
JMJD2A Tudor inh: -25%; HP1b binding inh: 8%; PLK1 PBD inh: inconclusive; PI5P4Ka inh: -2; G9a inh: inconclusive; BAZ2B block: -6%

How did CN(CCCCCCN(C)Cc1ccccc1O)Cc1ccccc1O do in these assays?
JMJD2A Tudor inh: 20µM*; HP1b binding inh: inconclusive; PLK1 PBD inh: -3%; PI5P4Ka inh: 4; BAZ2B block: 50µM*

How did NC(=S)NN=C1C2CC3CC(C2)CC1C3 do in these assays?
JMJD2A Tudor inh: -17%; HP1b binding inh: -24%; PLK1 PBD inh: 19µM*; PI5P4Ka inh: -4; G9a inh: 14µM*; BAZ2B block: -11%

What do the screens show for `CCOC(=O)c1ccc2[nH]c3c(c2c1)CCCC3`?
JMJD2A Tudor inh: -54%; HP1b binding inh: inconclusive; PLK1 PBD inh: -1%; PI5P4Ka inh: 14; G9a inh: 35µM*; BAZ2B block: 32µM*

How did O=C(Nc1cc(Cl)cc(Cl)c1)c1ccc(F)c(S(=O)(=O)N2CCc3ccccc32)c1 do in these assays?
JMJD2A Tudor inh: -19%; HP1b binding inh: 24%; G9a inh: -1%[59 µM]; BAZ2B block: 0%

Results for CCNc1ncc2nc(-c3ccc(Cl)cc3)c(=O)n(C[C@H]3CCCO3)c2n1 ?
G9a inh: 9%[0.501 µM]

Results for CCCn1nnc(NC(=S)NC(=O)CC)n1 ?
JMJD2A Tudor inh: 2.8µM*; HP1b binding inh: inconclusive; PLK1 PBD inh: 0%; G9a inh: 8.9µM*; BAZ2B block: -33%

Results for C/C(=N/NC(=O)c1ccc(Cl)s1)c1cccnc1 ?
JMJD2A Tudor inh: -10%; HP1b binding inh: 37%; PLK1 PBD inh: -4%; PI5P4Ka inh: -15; G9a inh: 2%; BAZ2B block: -28%

What do the screens show for `Cc1c(Cl)ccc2sc(N3CCN(C(=O)CS(=O)(=O)c4ccccc4)CC3)nc12`?
JMJD2A Tudor inh: -19%; HP1b binding inh: 53%; G9a inh: -4%[59 µM]; BAZ2B block: 16%

What do the screens show for `O=C(Nc1ccc(C(=O)O)cc1)/C(=C\c1ccco1)NC(=O)c1ccco1`?
JMJD2A Tudor inh: -23%; HP1b binding inh: 3%; PLK1 PBD inh: -14%; PI5P4Ka inh: 0; G9a inh: 50µM*; BAZ2B block: 18%

How did COc1cc(C2=NOC(C(=O)Nc3ccc4c(c3)OCO4)C2)cc(OC)c1OC (stereo unspecified) do in these assays?
JMJD2A Tudor inh: -34%; HP1b binding inh: 10%; PLK1 PBD inh: -13%; PI5P4Ka inh: -2; G9a inh: 25µM*; BAZ2B block: -35%

What do the screens show for `COCCNC(=O)/C(C#N)=C\c1ccc(CNC(=O)C(=O)Nc2ccc(C)c(C)c2)o1`?
JMJD2A Tudor inh: -9%; HP1b binding inh: 36%; PLK1 PBD inh: -22%; PI5P4Ka inh: 1; G9a inh: -8%; BAZ2B block: -17%
